Data on 40 compounds can be found in PubChem BioAssay (Tox21).

The structures appear in SMILES notation. Results filed as inconclusive are left out. Calls of active or inactive are those of the source. Calls follow the shape of the dose curve; as a rule, active = well fitted activation curve with a large enough effect in the repeat runs; inconclusive = weak or mixed curves; inactive = flat fitted curve, though single readings scatter.
% is scaled to controls: 0 for no effect and ±100 for the full control effect; potency is read from the fitted curve at half-maximal effect.

A short description of this assay: A CellTox Green Cytotoxicity Assay to monitor cytotoxicity in HEK293 cells - 40 hour (AID 1224871). Also: nearly all actives have a fitted effect of over 45% in size. The settings on record: CellTox Green fluorescence; series mostly up to 76.8 µM; cytotoxicity increase: at the top concentration. The text has this: National Center for Advancing Translational Sciences [NCATS]
NIH Chemical Genomics Center [NCGC]
U.S. Environmental Protection Agency [EPA]
National Institutes of Environmental Health Sciences [NIEHS]
National Toxicology Program [NTP]
Cell-based models are critical for drug discovery. Determining the natural cytotoxic effects resulting from test compounds is an essential research activity. A CellTox Green Cytotoxicity Assay to monitor cytotoxicity in real time of continues cell culture during 40 hours of the compound treatment was used to screen Tox21 10K library compounds in Hek293 cells. CellTox Green Cytotoxicity Assay is a nonlytic, homogeneous, biofluorescent method to measure cytotoxicity in cell culture after experimental manipulation. The assay system uses a proprietary asymmetric cyanine dye that is excluded from viable cells but preferentially stains the dead cell's DNA. […] Viable cells produce no appreciable increases in fluorescence. Therefore, the fluorescence signal produced by the binding interaction with dead cell DNA is proportional to cytotoxicity.
The mixture of Hek293 cell suspension and reagents were dispensed at 600cells/6 ul/well in 1536-well tissue culture treated black solid bottom plates using a Multidrop dispenser. After the assay plates were incubated at a 37 C/5% CO2 incubator for 5 hours, 23 nL of compounds dissolved in DMSO, positive and negative controls was transferred to the assay plate by a pintool work station. The plates were incubated at 37 C for 40 hours. The fluorescence intensity were measured at 0h, 8h, 16h, 24h, 32h and 40h time points using ViewLux plate reader during compound treatment.
As for `OCC(CO)(CO)COCC(CO)(CO)CO`, the “cytotoxicity increase” value was -2.29% (inactive). As to `CN(C)C(=O)C(CCN1CCC(O)(c2ccc(Cl)cc2)CC1)(c1ccccc1)c1ccccc1`, the Potency was 26.8 µM (active). As for `CCN1CCCC(OC(=O)C(c2ccccc2)c2ccccc2)C1` (stereo not given), the “cytotoxicity increase” value is -26% [at 35.3 µM] (inactive).

Consider `CCCCCOC(=O)Nc1nc(=O)n([C@@H]2O[C@H](C)[C@@H](O)[C@H]2O)cc1F`, for which the “cytotoxicity increase” value was -0.51% [at 35.3 µM] (inactive).

With `C=C(C)C(=O)OCCC(C)OC(=O)C(=C)C` (stereo not given), the “cytotoxicity increase” value was 7.01% (inactive).

Consider `NS(=O)(=O)c1cc2c(cc1Cl)NC(CSCc1ccccc1)=NS2(=O)=O`, for which the “cytotoxicity increase” value is -17.7% [at 35.3 µM] (inactive).

On to `OC[C@H]1O[C@@H]2O[C@H]3[C@H](O)[C@@H](O)[C@@H](O[C@H]4[C@H](O)[C@@H](O)[C@@H](O[C@H]5[C@H](O)[C@@H](O)[C@@H](O[C@H]6[C@H](O)[C@@H](O)[C@@H](O[C@H]7[C@H](O)[C@@H](O)[C@@H](O[C@H]8[C@H](O)[C@@H](O)[C@@H](O[C@H]9[C@H](O)[C@@H](O)[C@@H](O[C@H]1[C@H](O)[C@H]2O)O[C@@H]9CO)O[C@@H]8CO)O[C@@H]7CO)O[C@@H]6CO)O[C@@H]5CO)O[C@@H]4CO)O[C@@H]3CO`, for which the “cytotoxicity increase” value is -3.56% [at 35.3 µM] (inactive).

As for `CNC(=O)c1c(I)c(NC(=O)CCCCC(=O)Nc2c(I)c(C(=O)O)c(I)c(C(=O)NC)c2I)c(I)c(C(=O)O)c1I`, the “cytotoxicity increase” value is -15.1% [at 35.3 µM] (inactive).

Take `Cc1cc(C)cc(OCC2CNC(=O)O2)c1` (stereo not given): the “cytotoxicity increase” value was -15% [at 35.3 µM] (inactive).

For the compound `O=C(O)c1ccc[n+]([O-])c1`, the “cytotoxicity increase” value was -8.47% [at 35.3 µM] (inactive). Still for that read-out and setting: the same measure for `Cc1nc(-c2ccc(OCC(C)C)c(C#N)c2)sc1C(=O)O`: 7.4% [at 35.3 µM] (inactive); for `O=C1OC(=O)c2cc([N+](=O)[O-])ccc21`: -2.94% (inactive). Take `Cc1ccc(Nc2ccc(O)c3c2C(=O)c2ccccc2C3=O)cc1`: the “cytotoxicity increase” value is 1.03% (inactive). For the compound `CCCCCCCCCCCCI`, the “cytotoxicity increase” value is 26.3% (inactive). Still for that read-out and setting: the same measure for `O=C(O)c1cccc(C(=O)O)n1`: -14.7% (inactive); for `CCOC(=O)Cn1c(=O)sc2cccc(Cl)c21`: 8.68% (inactive). As to `Cc1ncc(CSSCc2cnc(C)c(O)c2CO)c(CO)c1O`, the “cytotoxicity increase” value is 0.362% [at 35.3 µM] (inactive). Same read-out and setting: the figure for `CCCCC1CCCCC(=O)O1` (stereo not given) is 2.52% (inactive); for `Cn1cnc2c(=O)[nH]c(N)nc21` it is 2.92% (inactive). Still for that read-out and setting: the figure for `COc1ccc2cc(C=O)ccc2c1` is -1.17% [at 35.3 µM] (inactive).

Take `Cc1c(F)cc2c(=O)c(C(=O)O)cn3c2c1CCC3C` (stereo not given): the “cytotoxicity increase” value is 1.04% [at 35.3 µM] (inactive).

Regarding `FC(F)(F)C(F)(F)C(F)(F)C(F)(F)C(F)(F)C(F)(F)C(F)(F)C(F)(F)C(F)(F)C(F)(F)F`, the cytotoxicity increase is -18% [at 6.97 µM] (inactive). Same read-out and setting: the figure for `NC1CCN(c2cccc(Cl)n2)CC1` is -13.8% [at 35.3 µM] (inactive); for `CCCCCCCCCCC1CO1` (stereo not given) it is -6.62% (inactive); for `Cc1ccc(N)cc1[N+](=O)[O-]` it is -5.94% (inactive).

Take `CCCC(C)C(=O)O` (stereo not given): the “cytotoxicity increase” value was 0.637% (inactive). In the case of `C=C[Si](OC)(OC)OC`, the “cytotoxicity increase” value was -0.169% (inactive). The same measure, in the same setting: the same measure for `COCc1ccc(COC)cc1`: 1.43% (inactive); for `NC(=O)CCCCC1CCSS1` (stereo not given): -16.5% [at 35.3 µM] (inactive); for `c1ccc(SCCSc2ccccc2)cc1`: -1.23% (inactive).

Regarding `CO[Si](OC)(OC)OC`, the “cytotoxicity increase” value was -5.94% (inactive). Still for that read-out and setting: the figure for `CC(C)COC(=O)c1ccccc1O` is 2.73% (inactive).

For `CN(C)C(=O)Nc1ccccc1`, the “cytotoxicity increase” value is -12% (inactive). As for `O=C1C(CCS(=O)c2ccccc2)C(=O)N(c2ccccc2)N1c1ccccc1` (stereo not given), the “cytotoxicity increase” value is -17.2% [at 35.3 µM] (inactive). Turning to `COC(=O)C1=C(C)NC(C)=C(C(=O)OCC(C)=O)C1c1ccccc1[N+](=O)[O-]` (stereo not given), the “cytotoxicity increase” value is -16.9% [at 35.3 µM] (inactive).

`Nc1cc(C(Cl)=C(Cl)Cl)c(S(N)(=O)=O)cc1S(N)(=O)=O`: the “cytotoxicity increase” value is -1.31% [at 35.3 µM] (inactive).

Take `COc1cc(O)cc(O)c1`: the “cytotoxicity increase” value is 6.02% [at 35.3 µM] (inactive). For `CCC(C)OC(=O)N1CCCCC1CCO` (stereo not given), the “cytotoxicity increase” value was -6.87% (inactive).

As for `CN1[C@@H]2CC[C@H]1CC(NC(=O)n1c(=O)[nH]c3ccccc31)C2` (stereo not given in full), the “cytotoxicity increase” value is -1.59% [at 35.3 µM] (inactive). On the same count and under the same terms, the figure for `CCC(=O)c1cccc(Cl)c1` is 4.99% (inactive).
